Activity calls are given as the source filed them. How the source made its calls: active means hit-call score of the fitted dose curve at least 0.9, where 1 is the maximum; inactive means score below 0.9.
Assays:
Settings in all cases: mRNA level, 48 h; actives raise or lower the signal
[1] = read-out: Bcl-2 (BAD) gene, BAD (gene 572); assay: LTEA_HepaRG_BAD: Life Technologies and Expression Analysis (LTEA) Assay for Bcl-2 (BAD) gene using HepaRG (AID 2283469)
Procedure, shortened: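 Activity values reflect up- or down-regulation of BAD mRNA in human HepaRG hepatic cells treated 48 h in serum-free medium, with eight-point half-log dosing capped at 100 uM and 0.5% DMSO vehicle.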

[2] = read-out: Bcl-2 (BAX) gene, BAX (gene 581); assay: LTEA_HepaRG_BAX: Life Technologies and Expression Analysis (LTEA) Assay for Bcl-2 (BAX) gene using HepaRG (AID 2283470)
Procedure, shortened: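 Human HepaRG cells treated in duplicate for 48 h across eight concentrations (max 100 uM, 0.5% DMSO); BAX expression measured by qRT-PCR.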

[3] = read-out: adenosine kinase (ADK) gene, ADK (gene 132); assay: LTEA_HepaRG_ADK: Life Technologies and Expression Analysis (LTEA) Assay for adenosine kinase (ADK) gene using HepaRG (AID 2283471)
Procedure, shortened: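 Differentiated HepaRG cells dosed 48 h in serum-free induction medium, 0.5% DMSO vehicle, eight half-log concentrations from 100 uM, in duplicate. ADK mRNA by TaqMan qRT-PCR normalised to ACTB, GAPDH, POLR2A; bidirectional fit versus DMSO.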

[4] = read-out: Alpha-fetoprotein (AFP) gene, AFP (gene 174); assay: LTEA_HepaRG_AFP: Life Technologies and Expression Analysis (LTEA) Assay for Alpha-fetoprotein (AFP) gene using HepaRG (AID 2283472)
Procedure, shortened: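 Measures AFP mRNA change in HepaRG after 48 h chemical exposure (8 half-log concentrations, highest 100 uM, 0.5% DMSO). Fold change relative to DMSO, fitted in both directions.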

[5] = read-out: BCL2L11 (gene 10018); assay: LTEA_HepaRG_BCL2L11: Life Technologies and Expression Analysis (LTEA) Assay for Bcl-2 (BCL2L11) gene using HepaRG (AID 2283473)
Procedure, shortened: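 HepaRG, 48 h exposure, 8-pt half-log series from 100 uM in 0.5% DMSO, duplicates; qRT-PCR (Fluidigm TaqMan) for BCL2L11, housekeeping-normalized; bidirectional curve fit relative to DMSO baseline.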

[6] = read-out: Apolipoprotein A-V (APOA5) gene, APOA5 (gene 116519); assay: LTEA_HepaRG_APOA5: Life Technologies and Expression Analysis (LTEA) Assay for Apolipoprotein A-V (APOA5) gene using HepaRG (AID 2283474)
Procedure, shortened: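 HepaRG, 48 h chemical exposure in serum-free induction medium, 8-pt half-log series (top 100 uM), 0.5% DMSO vehicle, duplicates. Readout: APOA5 mRNA by qRT-PCR, housekeeping-normalized; bidirectional fit vs DMSO baseline.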

[7] = read-out: Apoptosis regulator Bcl-2 (Homo sapiens) (UniProt P10415); assay: LTEA_HepaRG_BCL2: Life Technologies and Expression Analysis (LTEA) Assay for Bcl-2 gene using HepaRG (AID 2283475)
Procedure, shortened: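 Each chemical was tested in duplicate on HepaRG cultures held in serum-free induction medium for 48 h, highest concentration 100 uM with half-log dilutions. Transcript levels came from multiplexed qRT-PCR, normalised to housekeeping genes; activity was scored in either direction relative to DMSO.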

[8] = read-out: Bcl-2 (BID) gene, BID (gene 637); assay: LTEA_HepaRG_BID: Life Technologies and Expression Analysis (LTEA) Assay for Bcl-2 (BID) gene using HepaRG (AID 2283476)
Procedure, shortened: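 Assay used HepaRG hepatic cells treated 48 h in serum-free medium with half-log dilutions from 100 uM. Endpoint: BID mRNA, qRT-PCR, normalized to ACTB/GAPDH/POLR2A.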

[9] = read-out: Caspase-3 (Homo sapiens) (UniProt P42574); assay: LTEA_HepaRG_CASP3: Life Technologies and Expression Analysis (LTEA) Assay for cysteine-aspartic acid protease (CASP3) using HepaRG (AID 2283477)
Procedure, shortened: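 HepaRG, 48 h exposure, 8 conc. (top 100 uM, half-log steps, duplicate), 0.5% DMSO vehicle; qRT-PCR of CASP3 transcript, housekeeping-normalised (ACTB/GAPDH/POLR2A); bidirectional curve fit vs DMSO baseline.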

[10] = read-out: Cytochrome P450 (CYP1A2), CYP1A2 (gene 1544); assay: LTEA_HepaRG_CYP1A2: Life Technologies and Expression Analysis (LTEA) Assay for Cytochrome P450 (CYP1A2) using HepaRG (AID 2283479)
Procedure, shortened: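 HepaRG, 48 h exposure, top 100 uM, half-log 8-pt, 0.5% DMSO vehicle, duplicates. Readout: TaqMan qRT-PCR of CYP1A2 mRNA, housekeeping-normalized (ACTB/GAPDH/POLR2A). Gain/loss fit relative to DMSO baseline.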

[11] = read-out: cysteine-aspartic acid protease (CASP8), CASP8 (gene 841); assay: LTEA_HepaRG_CASP8: Life Technologies and Expression Analysis (LTEA) Assay for cysteine-aspartic acid protease (CASP8) using HepaRG (AID 2283480)
Procedure, shortened: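 Concentration-response in duplicate up to 100 uM (half-log steps, 0.5% DMSO) on differentiated HepaRG cultures for 48 h. Expression change of CASP8 mRNA is determined by TaqMan qRT-PCR with housekeeping-gene normalization.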

[12] = read-out: Cytochrome P450 (CYP2B6), CYP2B6 (gene 1555); assay: LTEA_HepaRG_CYP2B6: Life Technologies and Expression Analysis (LTEA) Assay for Cytochrome P450 (CYP2B6) using HepaRG (AID 2283481)
Procedure, shortened: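 Read-out is CYP2B6 mRNA by TaqMan qRT-PCR, normalized to three housekeeping genes and fitted bidirectionally against 0.5% DMSO baseline. Human HepaRG cells received test chemicals for 48 h, top concentration 100 uM, half-log dilutions.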

[13] = read-out: Cytochrome P450 2C19 (Homo sapiens) (UniProt P33261); assay: LTEA_HepaRG_CYP2C19: Life Technologies and Expression Analysis (LTEA) Assay for CYP2C19 using HepaRG (AID 2283482)
Procedure, shortened: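 HepaRG, 48 h chemical exposure, 8-pt half-log series from 100 uM in 0.5% DMSO, duplicates. Readout: CYP2C19 mRNA by TaqMan qRT-PCR, housekeeping-normalized. Bidirectional fit vs DMSO baseline; phenobarbital 1mM as induction control.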

[14] = read-out: CYP2C8 (gene 1558); assay: LTEA_HepaRG_CYP2C8: Life Technologies and Expression Analysis (LTEA) Assay for CYP2C8 using HepaRG (AID 2283483)
Procedure, shortened: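 This is a transcriptional endpoint in HepaRG cultures: 48 h exposure, highest concentration 100 uM. CYP2C8 mRNA is quantified by TaqMan qRT-PCR.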

[15] = read-out: CYP2C9 (gene 1559); assay: LTEA_HepaRG_CYP2C9: Life Technologies and Expression Analysis (LTEA) Assay for CYP2C9 using HepaRG (AID 2283484)
Procedure, shortened: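 Eight-point concentration-response (highest 100 uM, half-log dilutions) in HepaRG cells for 48 h; CYP2C9 expression by qRT-PCR normalized to ACTB, GAPDH, POLR2A. Bidirectional fit, DMSO baseline.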

[16] = read-out: CYP2E1 (gene 1571); assay: LTEA_HepaRG_CYP2E1: Life Technologies and Expression Analysis (LTEA) Assay for CYP2E1 using HepaRG (AID 2283485)
Procedure, shortened: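 Assay uses 48 h exposure of HepaRG hepatic cells, eight concentrations to 100 uM. Expression of CYP2E1 is quantified by TaqMan qRT-PCR with ACTB, GAPDH and POLR2A normalization; curves fitted in both directions relative to vehicle.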

[17] = read-out: CYP4A11 (gene 1579); assay: LTEA_HepaRG_CYP4A11: Life Technologies and Expression Analysis (LTEA) Assay for CYP4A11 using HepaRG (AID 2283486)
Procedure, shortened: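 CYP4A11 transcript levels were quantified by TaqMan qRT-PCR after HepaRG human liver cells were treated for 48 hours with test chemicals (top 100 uM, half-log dilutions, 0.5% DMSO). Gain or loss of signal was fitted relative to DMSO.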

[18] = read-out: Cytochrome P450 3A4 (Homo sapiens) (UniProt P08684); assay: LTEA_HepaRG_CYP3A4: Life Technologies and Expression Analysis (LTEA) Assay for CYP3A4 using HepaRG (AID 2283487)
Procedure, shortened: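 Differentiated HepaRG cells in serum-free induction medium exposed in duplicate for 48 h to 8 half-log concentrations up to 100 uM in 0.5% DMSO. CYP3A4 mRNA measured by qRT-PCR normalized to ACTB, GAPDH and POLR2A; bidirectional fit versus DMSO.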

[19] = read-out: DNA damage-inducible transcript 3 (DDIT3), DDIT3 (gene 1649); assay: LTEA_HepaRG_DDIT3: Life Technologies and Expression Analysis (LTEA) Assay for DNA damage-inducible transcript 3 (DDIT3) using HepaRG (AID 2283488)
Procedure, shortened: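 Eight-point concentration-response (100 uM highest, half-log dilutions) in HepaRG, 48 h, duplicate wells. Endpoint: qRT-PCR mRNA, normalized (ACTB, GAPDH, POLR2A), bidirectional fitting with DMSO as baseline.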

[20] = read-out: Cytochrome P450 (CYP24A1), CYP24A1 (gene 1591); assay: LTEA_HepaRG_CYP24A1: Life Technologies and Expression Analysis (LTEA) Assay for Cytochrome P450 (CYP24A1) using HepaRG (AID 2283478)
Procedure, shortened: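 qRT-PCR read-out: CYP24A1 transcript levels normalized to three housekeeping genes, bidirectional curve fits against 0.5% DMSO baseline. Human HepaRG cells treated 48 h with chemicals at eight concentrations from 100 uM in half-log steps.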

Measured: AC50

Chain of Cytochrome P450 3A4 (Homo sapiens) (P08684 whole entry, looked up): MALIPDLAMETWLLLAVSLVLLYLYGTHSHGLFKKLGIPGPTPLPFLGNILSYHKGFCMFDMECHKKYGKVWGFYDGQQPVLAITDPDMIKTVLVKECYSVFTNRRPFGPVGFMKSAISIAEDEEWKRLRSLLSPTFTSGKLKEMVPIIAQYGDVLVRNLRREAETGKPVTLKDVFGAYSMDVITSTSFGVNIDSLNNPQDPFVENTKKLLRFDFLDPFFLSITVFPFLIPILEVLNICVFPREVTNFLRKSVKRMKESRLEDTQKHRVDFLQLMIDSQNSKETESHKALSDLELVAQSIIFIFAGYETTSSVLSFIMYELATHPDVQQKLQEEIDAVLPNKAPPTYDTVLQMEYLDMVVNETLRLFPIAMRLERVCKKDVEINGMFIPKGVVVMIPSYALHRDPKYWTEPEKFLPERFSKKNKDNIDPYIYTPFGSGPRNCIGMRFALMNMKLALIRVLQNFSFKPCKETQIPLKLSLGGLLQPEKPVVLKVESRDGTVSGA
Chain of Apoptosis regulator Bcl-2 (Homo sapiens) (P10415 whole entry, looked up): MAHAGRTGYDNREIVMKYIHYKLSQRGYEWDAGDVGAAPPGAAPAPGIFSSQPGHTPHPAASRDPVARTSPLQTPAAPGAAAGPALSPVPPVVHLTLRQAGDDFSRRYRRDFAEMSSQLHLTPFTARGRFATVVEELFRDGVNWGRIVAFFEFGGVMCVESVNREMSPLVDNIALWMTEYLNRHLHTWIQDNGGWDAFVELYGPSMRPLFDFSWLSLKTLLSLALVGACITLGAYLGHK
Chain of Cytochrome P450 2C19 (Homo sapiens) (P33261 whole entry, looked up): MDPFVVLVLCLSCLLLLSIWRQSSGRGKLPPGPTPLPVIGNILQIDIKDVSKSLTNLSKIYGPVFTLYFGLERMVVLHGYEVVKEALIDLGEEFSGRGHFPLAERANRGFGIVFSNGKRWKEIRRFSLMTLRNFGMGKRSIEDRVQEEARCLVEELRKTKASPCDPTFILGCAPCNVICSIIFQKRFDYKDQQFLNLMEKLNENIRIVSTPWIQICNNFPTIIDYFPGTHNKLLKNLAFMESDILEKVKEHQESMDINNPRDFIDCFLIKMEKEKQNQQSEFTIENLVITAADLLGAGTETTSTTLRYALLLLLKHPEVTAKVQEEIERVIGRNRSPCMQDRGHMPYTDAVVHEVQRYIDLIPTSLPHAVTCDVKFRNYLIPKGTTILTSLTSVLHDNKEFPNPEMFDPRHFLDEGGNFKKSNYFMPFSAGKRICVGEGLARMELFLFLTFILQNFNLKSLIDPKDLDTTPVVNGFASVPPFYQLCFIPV
Chain of Caspase-3 (Homo sapiens) (P42574 whole entry, looked up): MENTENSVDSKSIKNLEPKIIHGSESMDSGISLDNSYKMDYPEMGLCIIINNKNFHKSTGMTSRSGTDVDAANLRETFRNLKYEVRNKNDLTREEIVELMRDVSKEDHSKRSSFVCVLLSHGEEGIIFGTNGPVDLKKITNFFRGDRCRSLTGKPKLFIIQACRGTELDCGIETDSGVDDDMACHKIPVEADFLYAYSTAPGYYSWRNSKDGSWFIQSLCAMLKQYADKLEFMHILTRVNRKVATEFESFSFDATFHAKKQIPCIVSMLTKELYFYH

CCc1nn(C)c(C(=O)NCc2ccc(C(C)(C)C)cc2)c1Cl
active: [2] 18 µM | [3] 35.8 µM | [4] 0.965 µM | [5] 636 nM | [6] 0.5 µM | [7] 0.822 µM | [8] 50 µM | [9] 16.1 µM | [10] 0.866 µM | [11] 35.8 µM | [12] 0.346 µM | [13] 20.7 µM | [14] 0.414 µM | [15] 5.99 µM | [16] 0.507 µM | [17] 0.393 µM | [18] 13.3 µM | [19] 0.738 µM
inactive: [1]

CS/C(C)=N/OC(=O)N(C)SN(C)C(=O)O/N=C(\C)SC
inactive: [1] | [2] | [3] | [4] | [6] | [7] | [8] | [9] | [20] | [10] | [11] | [12] | [13] | [14] | [15] | [17] | [18] | [19]
active: [16] 9.92 µM

O=C(O)COc1nc(Cl)c(Cl)cc1Cl
active: [12] 51 µM | [13] 51 µM
inactive: [1] | [2] | [3] | [4] | [6] | [7] | [8] | [9] | [20] | [10] | [11] | [14] | [15] | [16] | [17] | [18] | [19]

N#Cc1nn(-c2c(Cl)cc(C(F)(F)F)cc2Cl)c(N)c1S(=O)C(F)(F)F (stereo not given)
active: [2] 32.6 µM | [4] 15.9 µM | [6] 54.4 µM | [7] 34.6 µM | [10] 58.3 µM | [12] 28.9 µM | [13] 29.9 µM | [14] 33 µM | [15] 34.9 µM | [16] 12.9 µM | [17] 24.6 µM | [18] 32.6 µM | [19] 30.2 µM
inactive: [1] | [3] | [5] | [8] | [9] | [11]

Cc1ccc(-c2c(Cl)nc(C#N)n2S(=O)(=O)N(C)C)cc1
inactive: [2] | [5] | [8] | [9] | [10]
active: [1] 68.3 µM | [3] 50 µM | [4] 3.99 µM | [6] 74.2 µM | [7] 87.4 µM | [11] 89.8 µM | [12] 5 µM | [13] 5.98 µM | [14] 9.33 µM | [15] 7.78 µM | [16] 5.17 µM | [17] 10.4 µM | [18] 24.8 µM | [19] 21.7 µM
